Screens deposited in PubChem BioAssay by National Center for Advancing Translational Sciences (NCATS).
The list is not random: actives were taken first. Their share in the collection is about 0.51%.
FMDV Renilla: FMDV antiviral activity by Renilla signal; FMDV replicon cells, Renilla luciferase signal; Potency, µM (doses to about 57.5 µM), for inactives: at the top dose activity change, negative = inhibition, most hits filed as inhibitors; 0.32% of 120,000 active; also: nearly all actives have a fitted effect of over 55% in size
FMDV antiviral: antivirals against foot and mouth disease virus; Potency, µM (highest dose often 57.5 µM), inactives show at the top dose activity change, negative = inhibition, usual class: inhibitors; 0.23% of 120,000 active; AID 1745856; FMDV antiviral cell assay, firefly luciferase signal; also: nearly all actives have a fitted effect of over 60% in size
* = called active by the depositor; ? = inconclusive; [ ] = dose if it differs, or a comment. Calls follow the shape of the full dose curve. % is scaled to controls: 0 for no effect and ±100 for the full control effect; potency is read from the fitted curve at half-maximal effect.

SMILES	FMDV Renilla	FMDV antiviral
Cc1ccc(-c2nn(C)c(=O)c3ccccc23)cc1S(=O)(=O)NC(C)C	0%	?
O=C(COc1ccccc1)Nc1ccc(S(=O)(=O)N(Cc2ccccc2)c2ccccc2)cc1	-5%	-10%
CCOC(=O)COc1ccc2c(=O)c(Oc3ccc(C(=O)OC)cc3)c(C(F)(F)F)oc2c1	-3%	4%
Cc1cc(C(=O)Cn2c(Cl)nc3c2c(=O)n(C)c(=O)n3C)c(C)n1Cc1ccc(F)cc1	12%	0%
Cc1cc(C(C#N)c2ccc(Cl)cc2)c(Cl)cc1NC(=O)CCc1ccccc1 (configuration not stated)	2%	1%
COCCCNC(=O)c1sc(NCc2ccco2)nc1C	11%	38%
CCOCCCNC(=S)NC(c1ccccc1)c1ccccc1	23%	-21%
CC(=O)c1ccc(NC(=O)c2cccc(N(C)C)c2)cc1	13%	192%
CN(CCO)Cc1cc(=O)oc2cc3c(cc12)CCC3	5%	32%
O=C(c1cccc(F)c1)N(Cc1cccs1)C1CC1	27%	10%
Cn1c(=O)c2nc(SCc3ccc(Cl)cc3Cl)n(C)c2n(C)c1=O	6%	10%
O=c1c2ccsc2ncn1Cc1coc(-c2cccc(F)c2)n1	-1%	24%
COc1cc(C2CC(=O)c3c([nH]c(C(=O)OC4CCCC4)c3C)C2)cc(OC)c1OC (configuration not stated)	8.9µM*	?
CC(c1ccc(F)cc1)N1CCN(c2oc(-c3ccco3)nc2C#N)CC1 (configuration not stated)	-6%	-18%
C[C@@H]1CC2=CC(=O)CC[C@@H]2[C@H]2CC[C@@]3(C)[C@@H](CC[C@]3(C)O)[C@@H]21	-8%	-16%
Cc1ccc(NC(=O)CN2C(=O)C3(SCC(=O)N3c3cccc(Cl)c3)c3ccccc32)cc1C (configuration not stated)	13µM*	?
COc1ccc(F)cc1C(=O)/C=C/c1cccc(C#N)c1	?	3.5µM*
Cc1nc2cc(-c3cccc(F)c3)nn2c(C)c1CCC(=O)N1CCN(c2ccc(F)cc2)CC1	-5%	?
CC12CC[C@H]3[C@@H](CCC4(O)CC(O[N+](=O)[O-])CCC34CO[N+](=O)[O-])C1(O)CCC2C1=CC(=O)OC1 (some centres not stated)	10µM*	?
Cc1cc(C)n(-c2ncnc3scc(-c4ccc(Cl)cc4)c23)n1	-5%	-6%
CCCCC1CCC[S+](c2cc(O)ccc2O)C1 (configuration not stated)	-3%	-3%
O=[N+]([O-])c1cc(C(F)(F)F)cc2nc3ccccn3c12	4%	0%
COC(=O)CSc1nnc(COc2cccc3ccc(C)nc23)n1C	3%	11%
CCOC(=O)c1ccc(NCc2ccnc(N3CCOCC3)c2)nc1	28µM*	?
CS(=O)(=O)Cc1ccc(C(=O)OCc2ccc(Cl)cc2)cc1	16%	26%
SMILES	FMDV Renilla	FMDV antiviral
COc1ccc2c(C)c(CCC(=O)NCc3ccc(S(=O)(=O)N(C)C)cc3)c(=O)oc2c1	-16%	-6%
CC1(c2ccc3c(c2)CCC3)NC(=O)N(Cc2coc(-c3cccs3)n2)C1=O (configuration not stated)	15%	2%
CCN1CCN(C(C(=O)O)c2c[nH]c3ccc(NC(=O)c4ccccc4)cc23)CC1 (configuration not stated)	-8%	14%
CN(Cc1ccccc1)C(=O)c1cc(-c2ccccc2)nc2ccccc12	136%	-28%
O=C(Nc1ccc(OC(F)(F)F)cc1)c1cc2ccccn2n1	8.9µM*	20%
CCCc1nc(Cn2cnc3c2c(=O)n(C)c(=O)n3C)cs1	10µM*	10µM*
Cc1c(O)ccc2c(CN3CCN(c4cccc(C(F)(F)F)c4)CC3)cc(=O)oc12	13µM*	13µM*
Cc1ccc(-c2nnc(CCC(=O)Nc3cccc(S(=O)(=O)NC4=NCCC4)c3)o2)cc1	7%	17%
CCCCN=C(N)N=C(N)N	-1%	-8%[11.5 µM]
Cc1cc(N2CCCC2)nc(Nc2ccc(NC(=O)c3c(F)cccc3F)cc2)n1	5%	24%
Cc1ccc2c(COC(=O)/C=C/c3ccccc3)cc(=O)oc2c1	-4%	14%
O=C(C1CCC(CNS(=O)(=O)c2cccs2)CC1)N1CCN(c2ccc(Cl)cc2)CC1 (configuration not stated)	4.5µM*	?
Cc1ccc(C(=O)NCc2nc(C)cs2)c(C)c1	19%	0%
CCc1ccc(-c2nnn(CC(=O)N3CCCC3c3ccc4c(c3)OCCO4)n2)cc1 (configuration not stated)	-16%	-12%
O=C(CSc1nc(C2CC2)nc2ccccc12)NCc1ccccc1	-9%	-10%
COc1cc(CNCc2ccco2)ccc1OCc1ccccc1C	2%	0%
COc1cccc(/C=C/c2nc(C#N)c(NCCN3CCOCC3)o2)c1	0%	11%
CC(=O)NC(C(=O)N1CCC(c2c[nH]c3ccccc23)CC1)C(C)C (configuration not stated)	-13%	-12%
Cc1ccc2c(c1)c(/C=C/c1cc[n+](C)cc1)c(C)n2C	8.9µM*	?
Cc1ccc(NC(=O)Cn2c(=O)oc3cc(S(=O)(=O)N4CCCCC4)ccc32)c(C)c1	8.9µM*	?
CC(C)(C)c1cc(NC(=O)c2cccc(Br)c2)no1	25%	203%
CS(=O)(=O)N1CCc2cc(C(=O)Nc3ccc(C(F)(F)F)cc3)ccc21	32µM*	?
COc1ccc(-c2cnnn2-c2ccc(NC(=O)c3ccc(S(=O)(=O)N(C)C)cc3)cc2)cc1	6.3µM*	?
COc1ccc2oc(=O)cc(CN(C)Cc3ccc(C)cc3)c2c1	35µM*	?
COc1ccc(Oc2c(C)oc3cc(OS(C)(=O)=O)ccc3c2=O)cc1	?	13µM*
SMILES	FMDV Renilla	FMDV antiviral
O=C1NC(C(=O)O)=CC(c2ccc(F)cc2F)N1 (configuration not stated)	-12%	-3%
CCOc1ccc(NC(=O)c2cccc(CN3CCCC3=O)c2)cc1	-3%	73%
O=C1CC(c2ccc(Cl)cc2)CC2=C1C=Nc1ccccc1N2 (configuration not stated)	-9%	0%
COC(=O)C1(NC(=O)COc2ccc(Cl)cc2Cl)CCCCC1	8.9µM*	8.9µM*
CCc1c(C)sc2c1CCN(C(=O)Nc1ccccc1C(=O)OC)C2c1ccc(F)cc1 (configuration not stated)	3%	-14%
C=CCn1c(N2CCC(C)CC2)nc2c1c(=O)n(C)c(=O)n2C	3%	-3%
CCOc1ccc(CN2CCN(c3ncnc4sccc34)CC2)cc1	0.89µM*	1.1µM*
Cn1nc(CC(=O)Nc2ccc(Cl)cc2Cl)c2ccccc2c1=O	3.2µM*	?
C=CCn1c(SCc2nc3ccccc3o2)nnc1-c1ccccc1	25%	35%
COc1ccccc1-n1[nH]c(C)c(Cc2ccc(Br)cc2)c1=O	29%	-2%
COc1cc(CN(C(=O)COc2ccc(Br)cc2)c2ccccn2)cc(OC)c1OC	22µM*	-42%
CCN(CC)c1ccc(Nc2nc(N3CCOCC3)c3ccccc3n2)cc1	20µM*	?
COc1cc(CN2CCc3nc(N4CCN(c5ncccn5)CC4)ncc3C2)cc(OC)c1OC	7.1µM*	?
CNC(=O)Nc1ccc(NC(=O)c2cc3ccc(OC)cc3nc2C)cc1	-9%	1%
CC(C)N1C(=O)C(O)(CC(=O)c2cccnc2)c2ccccc21 (configuration not stated)	20%	-2%
COc1ccccc1CNC(=O)CN1C(=O)CCCc2ccccc21	-3%	-4%
CC(C)(C)c1ccc(C(=O)NCC(=O)OCc2ncc(-c3ccccc3)o2)cc1	-4%	133%
Cc1c(C(=O)c2ccc(C(C)(C)C)cc2)sc(Nc2ccccc2)c1C#N	13%	47%
Cc1ccc(C)c(NC(=O)COC(=O)c2ccc3ccccc3n2)c1	-15%	-5%
